RORg inh = qHTS for inhibitors of ROR gamma transcriptional activity | 310,000 compounds, 5.4% hits | Drosophila S2 Gal4-RORgamma UAS-luciferase reporter, 20 h | Potency, µM (series often up to 53.6 µM), for inactives: top-dose activity change, negative = inhibition, most hits filed as inhibitors | AID 2551, 2010 | Nuclear receptor ROR-gamma (Mus musculus), P51450; also: potency is read from the fitted curve at half-maximal effect; nearly all actives have a fitted effect of over 60% in size
Target sequence (P51450 whole entry, looked up, the tested form may be a part): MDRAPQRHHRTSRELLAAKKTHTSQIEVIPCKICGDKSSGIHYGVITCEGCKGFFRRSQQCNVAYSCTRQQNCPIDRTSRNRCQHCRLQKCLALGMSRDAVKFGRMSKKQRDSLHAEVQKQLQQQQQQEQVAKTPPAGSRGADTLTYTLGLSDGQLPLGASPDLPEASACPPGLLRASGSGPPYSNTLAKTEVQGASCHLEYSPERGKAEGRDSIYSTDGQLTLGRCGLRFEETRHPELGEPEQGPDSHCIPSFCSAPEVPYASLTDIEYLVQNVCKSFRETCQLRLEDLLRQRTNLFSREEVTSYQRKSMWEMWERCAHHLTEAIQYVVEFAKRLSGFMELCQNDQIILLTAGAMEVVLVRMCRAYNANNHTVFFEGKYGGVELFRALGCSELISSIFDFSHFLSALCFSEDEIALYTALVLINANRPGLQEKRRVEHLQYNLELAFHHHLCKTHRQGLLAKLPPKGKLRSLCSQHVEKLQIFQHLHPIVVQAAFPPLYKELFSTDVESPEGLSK
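Compounds are pin-transferred onto Drosophila Schneider cells expressing a copper-inducible Gal4–ROR gamma transactivation domain fusion. After 1 hr, copper sulfate is added to 700 uM final; luciferase is read 20 hr later.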
ELG1 repair inh = qHTS screen for small molecules that inhibit ELG1-dependent DNA repair in human embryonic kidney (HEK293T) cells expressing luciferase-tagged ELG1; HEK293T ELG1-luciferase reporter, luminescence, 16 h; DNA damage induced by 5-fluorouridine; AID 504467, 2011; 330,000 compounds, 2.3% hits; Potency, µM (series often up to 46.1 µM), for the others: at the highest dose activity change, negative = inhibition, actives largely listed as inhibitors; also: potency is read from the fitted curve at half-maximal effect; nearly all actives have a fitted effect of over 55% in size
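In this reporter screen, reduction of luminescence relative to DMSO vehicle indicated activity. Compounds and 5-fluorouridine were added together to 2,000 cells per well, incubated for 16 hr at 37 °C, then developed with ONE-Glo.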
DT40 TDP1 no CPT = qHTS for Inhibitors of human tyrosyl-DNA phosphodiesterase 1 (TDP1): qHTS in cells in absence of CPT | Potency, µM (top dose mostly 46.2 µM), inactives show at the top dose activity change, negative = growth inhibition, most hits filed as inhibitors | 420,000 compounds, 15% hits | AID 686978, 2013 | DT40 Tdp1-/- hTDP1 cells, no CPT, ATP luminescence, 48 h; also: potency is read from the fitted curve at half-maximal effect; nearly all actives have a fitted effect of over 55% in size
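Readout: luminescence from CellTiter-Glo after 30 min in the dark at RT. Cells: DT40 Tdp1-/- with stable hTDP1, 400/well. Exposure: compounds alone, ≥48 hr, 37 °C.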
VP16 counter = VP16 counterscreen qHTS for inhibitors of ROR gamma transcriptional activity; Drosophila S2 Gal4-VP16 UAS-luciferase, luminescence, 20 h; Potency, µM (highest dose often 53.6 µM), inactives show top-dose activity, negative = inhibition, actives largely listed as inhibitors; 310,000 compounds, 3.5% hits; AID 2546, 2010;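 also: Gal4-VP16 expression switched on by copper sulfate through the metallothionein promoter; potency is read from the fitted curve at half-maximal effect; nearly all actives have a fitted effect of over 50% in size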
IL1B secr inh = qHTS for Inhibitors of Inflammasome Signaling: IL-1-beta AlphaLISA Primary Screen; activity change, % at 57.5 µM; THP-1 LPS/ATP IL-1B secretion, AlphaLISA, 16 h; active compounds read low; AID 743279, 2014; 360,000 compounds, 4.7% hits; in the data active = activity change below about -50%; inconclusive = mostly about -30% to -49%
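Secreted IL-1B measured by AlphaLISA bead assay after 16 h compound exposure of THP-1 cells; compounds (final up to 57.5 uM) added 1 h before LPS (250 ng/mL) and ATP (1.25 mM) stimulation; lower signal means less secretion.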
TDP1 cell CPT = qHTS for Inhibitors of human tyrosyl-DNA phosphodiesterase 1 (TDP1): qHTS in cells in presence of CPT; chicken DT40 Tdp1-/-;hTDP1 cells + 20 nM CPT, ATP luminescence, 48 h; Potency, µM (highest dose often 46.2 µM), for the others: at the highest dose activity change, negative = growth inhibition, most hits filed as inhibitors; 420,000 compounds, 12% hits; AID 686979, 2013; also: potency is read from the fitted curve at half-maximal effect; nearly all actives have a fitted effect of over 55% in size
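Cell growth measured by CellTiter-Glo luminescence after a minimum 48 h, 37 C compound exposure with 20 nM CPT in Tdp1-knockout DT40 cells stably expressing hTDP1, seeded 400/well; qHTS titration format.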
* = called active by the depositor; ? = inconclusive; . = no result shown; [ ] = remark or other dose. Shown are actives, neighbours in structure and some others; about 21% of the full set was active somewhere. Unless noted, calls follow the shape of the dose curve; as a rule, active = well fitted curve in the direction sought with a large enough effect; inconclusive = small, poorly fitted or top-dose-only effect, or another doubt; inactive = no such curve, though single readings can be large; an effect the other way counts as inactive or inconclusive. % is scaled to controls: 0 for no effect and ±100 for the full control effect.

SMILES	RORg inh	ELG1 repair inh	DT40 TDP1 no CPT	VP16 counter	IL1B secr inh	TDP1 cell CPT
Cn1c(=O)c2c(ncn2Cc2ccc(Cl)cc2)n(C)c1=O	?	?	16µM*	-27%	8	5.8µM*
CCn1cc2nc(SCC(=O)Nc3ccc(F)cc3F)n(Cc3ccccc3)c(=O)c2n1	?	-2%	?	-21%	-9	23µM*
COc1ccc(-c2cc(C(=O)Nc3c(C(=O)c4ccc(C)cc4)oc4ccccc34)no2)cc1	.	.	6%	.	.	-4%
CC(C)c1ccc(NCCC(=O)c2ccc(Br)cc2)cc1	3%	5%	-20%	-1%	14	-19%
COCCn1c(=NC(=O)CSC(C)=O)sc2cc(F)ccc21	-34%	0%	23µM*	4%	-27	21µM*
O=C(COc1ccc(Cl)cc1Cl)NNC(=S)NCc1ccco1	3.2µM*	24%	-16%	?	21	?
CC(OC(=O)C1=COCCO1)C(=O)Nc1ccc(Cl)cn1 (stereo not drawn)	.	-1%	-1%	.	6	5%
Cc1nc2c(OCc3ccc(Cl)cc3)cccn2c1N(C)C(=O)CCC1CCCC1	.	.	23µM*	.	12	15µM*
Cc1cccc(Cn2cc(S(=O)(=O)c3cccc(Cl)c3)c(=O)c3cc(F)c(N4CCOCC4)cc32)c1	.	.	-18%	.	.	-1%
CC1CCN(C(=O)CN2C(=O)C(=O)N(C(C)C)C2=O)c2ccccc2S1 (stereo not drawn)	.	?	-4%	.	-3	-8%
N=c1c2c(-c3ccccc3)c(-c3ccccc3)n(Cc3ccco3)c2ncn1CCCn1ccnc1	?	-9%	18µM*	?	-23	18µM*
CCc1cccc(C)c1Nc1nc2ccccc2n2cnnc12	-6%	?	?	-10%	35	-7%
Oc1cc(-c2nc3ccccc3s2)cc2c1OCCN(Cc1cccn1-c1nccs1)C2	.	.	?	.	.	3%[9.04 µM]
COc1ccc(C(=O)OCC(=O)NCC2CCCCC2)c(OC)c1	.	-14%	?	.	26	?
O=C(c1ccccc1)c1nc2c(n1O)CCCCC2	0%	?	1%	-3%	-1	-11%
Cc1c(N/C=C/C(=O)C(F)(F)F)c(=O)n(-c2ccccc2)n1C	14%	-5%	-2%	2%	-13	-8%
CCNC(=O)C1CCCN(C(=O)c2cc(OC)c(OC)c(OC)c2)CC1 (stereo not drawn)	.	.	-3%	.	-12	-4%
C(=N\Nc1nc(N2CCOCC2)nc(N2CCOCC2)n1)/c1ccncc1	0%	-8%	-18%	-12%	8	0%
Cc1nc(N2CCN(Cc3ccccc3)CC2)nc2c1C(=O)CCC2	?	?	16µM*	-8%	-11	23µM*
COc1cccc(-c2c(C(=O)N/N=C/c3ccncc3)nnn2-c2nonc2N)c1	17%	0%	3%	11%	-1	-9%
Cc1cnc(C(=O)Nc2nccs2)cn1	3.5µM*	?	-27%	11µM*	5	-6%
COc1ccc(/C=C/C(=O)Nc2cccc(S(=O)(=O)NC3=NCCCCC3)c2)c(OC)c1	.	?	12µM*	.	-18	16µM*
Fc1ccc(/C=C\c2nccc3c2[nH]c2ccccc23)cc1	1.8µM*	-7%	?	?	-78*	?
CCOC(=O)c1c(NC(=O)C(C)Sc2cn(CCNC(=O)c3c(F)cccc3F)c3ccccc23)sc2c1CCC2 (stereo not drawn)	.	.	16µM*	.	.	21µM*
CCn1nc(C)cc1C(=O)Sc1ccc(C)cc1	-17%	0%	?	8%	?	?
SMILES	RORg inh	ELG1 repair inh	DT40 TDP1 no CPT	VP16 counter	IL1B secr inh	TDP1 cell CPT
CO[C@H]1COC(=O)C/C=C\[C@H](C)[C@H](OC)COC(=O)[C@@H](C)COC(=O)C/C=C\[C@@H]1C	-16%[10 µM]	.	.	1%[10 µM]	.	.
C=C1C(=O)O[C@@H]2[C@H]1CC[C@H](C)[C@]1(O)CCC(=O)[C@@]21C	-43%	5%	?	?	-69*	23µM*
CN(C)c1ccc(C2(c3ccc(N(C)C)cc3)OC(=O)c3cc(N(C)C)ccc32)cc1	0%	.	.	-9%	.	.
c1csc(Cc2nn3c(-c4ccncc4)nnc3s2)c1	0%	10µM*	-28%	1%	0	?
CCCc1nnc(NC(=O)c2c(O)c3cccc4c3n(c2=O)CCC4)s1	13%	0%	0.79µM*	4%	.	3.5µM*
COc1ccccc1NC(=O)CSc1nc2[nH]ncc2c(=O)[nH]1	.	14%	-7%	.	22	-10%
O=C(Cn1ccc2cc(S(=O)(=O)N3CCCCCC3)ccc21)NCc1cccc(Cl)c1	.	.	18µM*	.	.	?
COCCNC(=S)N/N=C(\C)c1ccc(-n2ccnc2)cc1	6.3µM*	-16%	3.5µM*	7.1µM*	74	4.5µM*
O=C(N/N=C/c1cc(O)ccc1Br)c1cccnc1	1.8µM*	?	2.9µM*	1.3µM*	175	5.8µM*
c1ccc2c(c1)CC/C2=N/Nc1nc2ccccc2[nH]1	1.1µM*	?	18µM*	5.6µM*	-108*	?
CNC(=O)C1(C)CCN1C(=O)Cc1ccc(C(C)C)cc1 (stereo not drawn)	.	.	-18%	.	17	-1%
CCOc1ccc(N/C(N)=N/c2nc(C)cc(C)n2)cc1	.	-9%	26µM*	.	-3	21µM*
COc1ccc(CNC(=O)c2ccc(N3CCCC3)c(NC(=O)NCc3ccc(C)cc3)c2)cc1	.	.	?	.	.	16µM*
CN(CCN(C)c1nc(-c2cccs2)nc2ccccc12)C(=O)OC(C)(C)C	.	.	14µM*	.	.	10µM*

Bioassay records deposited in PubChem by National Center for Advancing Translational Sciences (NCATS).
